# Records with an inconclusive call do not appear. Activity calls are given as the source filed them. How the source made its calls, unless noted: active means hit-call score of the fitted dose curve at least 0.9, where 1 is the maximum; inactive means score below 0.9.
# Test system: SRD5A2 (gene 6716)
# Assay: CCTE_Deisenroth_5AR_NBTE_ratio: CCTE's 5alpha-reductase NanoBRET Target Engagement Assay - Ratio, Deisenroth Lab (AID 2284322)
# Settings: actives raise or lower the signal
# How it was run: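 HEK293T transiently expressing SRD5A2-NanoLuc; cells exposed to chemical (8-point, 10 nM - 29.9 uM) for 5 h total, testosterone tracer added for final 2 h. NanoBRET acceptor/donor ratio (650/460 nm), bidirectional fit vs DMSO.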
SMILES,outcome,AC50
CCCCCCCC(=O)OCC(O)CO (centres undefined),inactive,
COc1ccc(N=Nc2cc(C)c(N=Nc3ccc(S(=O)(=O)O)cc3)cc2OC)cc1,,87 µM (active)
CC(=O)O[C@H]1C[C@@H]2CC[C@@]1(C)C2(C)C,inactive,
Clc1ccc(C(c2ccccc2Cl)C(Cl)Cl)cc1 (centres undefined),inactive,
Cc1ccc(S(=O)(=O)Oc2ccc(N=Nc3ccc(-c4ccc(N=Nc5c(O)ccc6cc(S(=O)(=O)O)cc(S(=O)(=O)O)c56)c(C)c4)cc3C)cc2)cc1,,11.9 µM (active)
O=[N+]([O-])c1ccc(O)cc1C(F)(F)F,,50 µM (active)
CC(CN=Cc1ccccc1O)N=Cc1ccccc1O (centres undefined),inactive,
CCCCCCCCCCCCCCN(CCO)CCO,,77.7 µM (active)
C[C@H]1O[C@@H](O[C@H]2[C@@H](O)C[C@H](O[C@H]3[C@@H](O)C[C@H](O[C@H]4CC[C@@]5(C)[C@H](CC[C@@H]6[C@@H]5C[C@@H](O)[C@]5(C)[C@@H](C7=CC(=O)OC7)CC[C@]65O)C4)O[C@@H]3C)O[C@@H]2C)C[C@H](O)[C@@H]1O,,0.354 µM (active)
[O-]n1ccccc1=S.[O-]n1ccccc1=S.[Zn+2],inactive,
O=C(Nc1ccc2c(O)c(N=Nc3ccc(N=Nc4ccc(S(=O)(=O)O)cc4)cc3)c(S(=O)(=O)O)cc2c1)c1ccccc1,,11.6 µM (active)
Cc1cc(S(=O)(=O)O)ccc1N=Nc1c(O)ccc2ccccc12,,25 µM (active)
C=CC(=O)OCCCC,inactive,
Nc1ccc(N)c2c1C(=O)c1ccccc1C2=O,,2.08 µM (active)
Nc1ccccc1[N+](=O)[O-],,50 µM (active)

# Test system: not listed separately
# Assay: IUF_NPC1_cytotoxicity_72hr: Cytotoxicity Assessment at 72 hours in the Leibniz Research Institute for Environmental Medicine (IUF) Neural Progenitor Cell Proliferation Assay (NPC1) (AID 2284332; active means hit-call score of the fitted dose curve at least 0.9, where 1 is the maximum;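 further: rising LDH signal means more cytotoxicity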)
# Settings: not given
# How it was run: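 Spheres of primary human neural progenitors are plated one per well on day 0 in growth-factor medium and dosed at once. After three days at 37C, supernatant LDH is measured fluorimetrically via resazurin reduction.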
row,SMILES,outcome
1,CN(C)CCOC(C)(c1ccccc1)c1ccccn1 (centres undefined),inactive
2,COCCOCCOCCO,inactive
3,COCCc1ccc(OCC(O)CNC(C)C)cc1 (centres undefined),inactive
4,Oc1c(Cl)cc(Cl)c(Cl)c1Cc1c(O)c(Cl)cc(Cl)c1Cl,inactive
